Results reported in PubChem BioAssay.
Active and inactive are the calls of the source.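 Rule for the calls, unless noted: active = inhibition above 20% together with a positive visual image hit; inconclusive = visual image hit but inhibition not above 20%; inactive = no visual image hit.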

Columns and labels:
[1] = inhibitors of TNFa-induced NFkB p65 translocation, primary screen, imaging, HUVEC, MLSMR starter and 10KST1 sets (AID 438); details: HUVEC TNFa-induced p65 nuclear translocation; cell count: measured here: nuclei count (cytotoxicity indicator), at 2.08 µM; inhibition: at 2 µM, stronger effect = higher value, 0% TNFa-plus-vehicle, 100% no-TNFa wells;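 note: compound added about 3h40 before a 20 min TNFalpha stimulation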;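 for inhibition: signal is the nuclear over cytoplasmic p65 intensity ratio per well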
[2] = reduction of polyQ htt aggregates in cells – imaging, exon1htt(103Q)mCFP cells, high-content imaging, primary screen (AID 483;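 active = visual image review flags a hit and inhibition of aggregation exceeds 20%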;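 note: compound exposure lasted 3 days before fixation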;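 for nuclei count: percent of the per-plate median nuclei count of sample wells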); details: exon1htt(103Q)mCFP cell line, aggregate imaging, at 2 µM; inhibition of aggregation: stronger effect = higher value; nuclei count: measured here: cell count, toxicity
[3] = endothelial E-selectin expression blockers – imaging, HUVEC, immunofluorescence, MLSMR starter and 10KST1 sets, primary screen (AID 487;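 active = visually confirmed hit in the image check and inhibition above 20%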;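 for inhibition: signal is fraction of cell area covered by stained E-selectin grains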;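 for nuclei count: 100% = median nuclei count of all wells on the same plate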); details: HUVEC TNFalpha-induced E-selectin immunofluorescence imaging, at 2 µM; inhibition: stronger effect = higher value; nuclei count: measured here: cell number, toxicity
[4] = molecular target: Voltage-gated potassium channel subunit beta-2 (Rattus norvegicus) (UniProt P62483); test: inhibitors of rat Kvbeta2 reductase activity – biochemical, NADPH fluorescence, primary screen (AID 622;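 active = fluorescence slope higher than the sample average by over 3 SD, cut at about -0.22 in these data, passing the limit was not always enough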;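 note: slope of raw intensity against log time taken from 70 to 1610 s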); details: recombinant KvBeta, 4-cyanobenzaldehyde reduction, at 10 µM, stronger effect = higher value
[5] = molecular target: Voltage-gated potassium channel subunit beta-2 (Rattus norvegicus) (UniProt P62483); test: enhancers of rat Kvbeta2 NADPH turnover – biochemical, NADPH fluorescence, primary screen (AID 623;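 active = NADPH fluorescence slope more negative than the mean of all samples by about 3 SD, 99.7% confidence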;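 note: fluorescence intensity change per second fitted from 20 to 320 s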); details: Recombinant KvBeta, NADPH fluorescence decrease slope, 10 min; at 10 µM; stronger effect = lower value
[6] = molecular target: Alpha-2C adrenergic receptor (Homo sapiens) (UniProt P18825); test: compounds altering alpha2C-coupled GIRK flux – cell-based, HEK293 alpha2C/GIRK1/2, thallium flux, primary screen (AID 624;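 active = fluorescence slope after compound addition differing from the mean of all screened samples at 99.7% confidence, in either direction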;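 note: slope of fluorescence ratio to pre-addition baseline per second over 15 to 24 s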); details: thallium flux BTC fluorescence, at 10 µM, actives lie on both sides
[7] = blockers of RIG-like receptor reporter activation – cell-based, Sendai virus stimulus, luciferase, 10K MLSCN set, TLR/RLR signaling modifier project, primary screen (AID 602276;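 active = inhibition at or above 50% at 10 µM; inactive = inhibition below 50%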;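 note: firefly luciferase from ISG56 promoter only with Renilla not read in this screen; 0% = Sendai virus plus DMSO and 100% = medium plus DMSO without virus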); details: HEK293 RL24 IRF3 luciferase reporter, at 10 µM, stronger effect = higher value
[8] = TLR3 IRF3 reporter activation blockers – cell-based, poly I:C stimulus, luciferase, 10K MLSCN set, primary screen (AID 602277;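 active = inhibition of the reporter signal at or above 50%; inactive = inhibition below 50%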); details: HEK293-TLR3 RL24 IRF3 luciferase reporter, at 10 µM, stronger effect = higher value

Sequence of Voltage-gated potassium channel subunit beta-2 (Rattus norvegicus) (P62483 whole entry, looked up): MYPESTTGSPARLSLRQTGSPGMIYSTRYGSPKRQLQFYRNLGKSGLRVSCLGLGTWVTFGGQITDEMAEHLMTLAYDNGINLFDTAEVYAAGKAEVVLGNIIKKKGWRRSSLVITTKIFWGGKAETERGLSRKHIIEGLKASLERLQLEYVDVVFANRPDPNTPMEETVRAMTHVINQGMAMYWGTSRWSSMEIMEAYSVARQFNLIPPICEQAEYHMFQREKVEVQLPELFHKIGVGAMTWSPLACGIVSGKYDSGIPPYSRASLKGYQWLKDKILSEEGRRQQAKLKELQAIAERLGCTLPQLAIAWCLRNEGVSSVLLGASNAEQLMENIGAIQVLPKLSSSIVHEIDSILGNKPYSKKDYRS
Sequence of Alpha-2C adrenergic receptor (Homo sapiens) (P18825 whole entry, looked up): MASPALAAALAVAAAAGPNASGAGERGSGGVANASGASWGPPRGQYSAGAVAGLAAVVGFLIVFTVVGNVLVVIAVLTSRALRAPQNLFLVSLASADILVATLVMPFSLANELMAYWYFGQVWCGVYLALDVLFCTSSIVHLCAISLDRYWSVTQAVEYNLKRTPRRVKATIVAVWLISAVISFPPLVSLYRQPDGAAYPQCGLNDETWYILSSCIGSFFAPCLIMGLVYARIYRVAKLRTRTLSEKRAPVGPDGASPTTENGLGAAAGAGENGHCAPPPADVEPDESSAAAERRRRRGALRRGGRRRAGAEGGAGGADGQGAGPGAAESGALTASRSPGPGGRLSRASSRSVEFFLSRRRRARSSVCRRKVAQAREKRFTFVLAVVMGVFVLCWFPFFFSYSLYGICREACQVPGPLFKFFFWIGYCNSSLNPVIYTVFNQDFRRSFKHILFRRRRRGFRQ

| SMILES | cell count [1] | inhibition [1] | inhibition of aggregation [2] | nuclei count [2] [%] | inhibition [3] | nuclei count [3] [%] | fluorescence slope [4] | NADPH fluorescence slope [5] | slope [6] | inhibition [7] | inhibition [8] |
| --- | --- | --- | --- | --- | --- | --- | --- | --- | --- | --- | --- |
| CCOC(=O)C1CCN(C(c2cc3cc(C)cc(C)c3[nH]c2=O)c2nnnn2C2CCCCC2)CC1 (stereo not drawn) | 444 | -8.2% (inactive) | -7.5% (inactive) | 77.4 | -75.4% (inactive) | 159 | -0.625 (inactive) | -3.6e-06 (inactive) | 0.00591 (inactive) | 13.6% (inactive) | 38.3% (inactive) |
| Cc1ccc(-c2oc3ccccc3c(=O)c2O)cc1 | 559 | -12% (inactive) | -15.8% (inactive) | 15.8 | 2.6% (inactive) | 105 | -0.0172 (active) | -2.7e-06 (inactive) | 0.00718 (inactive) | -10.6% (inactive) | -26.8% (inactive) |
| CCOC(=O)CSc1nnc(-c2ccccc2OC)o1 | 574 | -3.6% (inactive) | -42.2% (inactive) | 112 | -74.1% (inactive) | 105 | -0.523 (inactive) | -0.000143 (inactive) | 0.00552 (inactive) | -10.7% (inactive) | 99.6% (active) |
| Cc1cccc2cc(COC(=O)C(C)(C)C)c(=O)[nH]c12 | 364 | 5.1% (inactive) | 2.3% (inactive) | 102 | 14.2% (inactive) | 89.1 | -0.471 (inactive) | 3.7e-06 (inactive) | 0.0027 (inactive) | 10.9% (inactive) | 22.5% (inactive) |
| CCNCC(O)COCC(O)CNCC (stereo not drawn) | 493 | -5.5% (inactive) | -14.4% (inactive) | 84.2 | 4.5% (inactive) | 117 | -0.256 (inactive) | 8.5e-06 (inactive) | 0.0061 (inactive) | 13.1% (inactive) | 21.4% (inactive) |
| O=C(O)[C@@H]1CCCN1c1ncnc2sc3c(c12)CCC3 | 434 | -5.7% (inactive) | 0.1% (inactive) | 128 | -149% (inactive) | 247 | -0.412 (inactive) | -2.3e-05 (inactive) | 0.00577 (inactive) | 17.9% (inactive) | 13.8% (inactive) |
| CCOC(=O)c1ccc(NC(=O)COc2ccc(-n3cnnn3)cc2)cc1 | 354 | -0.5% (inactive) | -2.9% (inactive) | 60.6 | 5% (inactive) | 102 | -0.405 (inactive) | -1.2e-05 (inactive) | 0.00538 (inactive) | 1.41% (inactive) | 11.4% (inactive) |
| CCN1CCN(S(=O)(=O)Cc2ccccc2)CC1 | 426 | -2.4% (inactive) | 23.9% (inactive) | 32.2 | -78.4% (inactive) | 106 | -0.607 (inactive) | -2.9e-05 (inactive) | 0.00543 (inactive) | -13.3% (inactive) | -9.78% (inactive) |
| CCOC(=O)CN1CC23C=CC(O2)C(C(=O)Nc2ccc(OC)cc2OC)C3C1=O (stereo not drawn) | 563 | 8% (inactive) | 8.7% (inactive) | 81.1 | -54% (inactive) | 116 | -0.574 (inactive) | -1.5e-05 (inactive) | 0.00618 (inactive) | 8.81% (inactive) | 32% (inactive) |
| CCc1cc2c(=O)n(C(C)C(=O)OC3CCCCC3)cnc2s1 (stereo not drawn) | 561 | 0% (inactive) | 32% (inactive) | 114 | -73.8% (inactive) | 103 | -0.486 (inactive) | -3.4e-05 (inactive) | 0.00382 (inactive) | -49.6% (inactive) | -101% (inactive) |
| CCOC(=O)N1CCC(NC(=O)c2cnn3ccccc23)CC1 | 761 | 7.4% (inactive) | -3.3% (inactive) | 88.5 | -67% (inactive) | 113 | -0.589 (inactive) | 4.8e-07 (inactive) | 0.0078 (inactive) | -3.54% (inactive) | 9.82% (inactive) |
| c1ccc(CCn2nnnc2CN2CCN(C3CCCC3)CC2)cc1 | 290 | -15.4% (inactive) | -9.3% (inactive) | 112 | -40.7% (inactive) | 118 | -0.604 (inactive) | -4.3e-05 (inactive) | 0.0058 (inactive) | -0.279% (inactive) | 20.4% (inactive) |
| COCC(C)NC(=O)NC(=O)c1ccc(Cl)cc1 (stereo not drawn) | 715 | 0.4% (inactive) | 10.2% (inactive) | 100 | -67.6% (inactive) | 98.3 | -0.476 (inactive) | 2.1e-05 (inactive) | 0.00585 (inactive) | 14.1% (inactive) | 12.5% (inactive) |
| O=C(Nc1ccc2snnc2c1)N1CCSCC1 | 407 | -3% (inactive) | 1.8% (inactive) | 97.6 | 12.4% (inactive) | 106 | -0.371 (inactive) | -1.5e-05 (inactive) | 0.00608 (inactive) | -5.1% (inactive) | 3.28% (inactive) |
| COc1ccc(OC)c(S(=O)(=O)N2CCN(c3c(C)cccc3C)CC2)c1 | 622 | 1.1% (inactive) | 30.2% (inactive) | 111 | -9.3% (inactive) | 102 | -0.541 (inactive) | -4.7e-05 (inactive) | 0.00796 (inactive) | 9.96% (inactive) | 30.5% (inactive) |
| COc1ccc(S(=O)(=O)N2CCN(CC(=O)Nc3ccc(F)c(F)c3)CC2)cc1 | 322 | -7.6% (inactive) | 9.7% (inactive) | 94.6 | -62.9% (inactive) | 97.3 | -0.51 (inactive) | -2.7e-05 (inactive) | 0.00502 (inactive) | 22.7% (inactive) | 32% (inactive) |
| COc1cc2c(cc1OC)C(c1ccc(C)o1)CC(=O)N2 (stereo not drawn) | 748 | 0% (inactive) | -33.4% (inactive) | 112 | -48.1% (inactive) | 122 | -0.574 (inactive) | -3e-05 (inactive) | 0.00589 (inactive) | 11.9% (inactive) | 30.4% (inactive) |
| N#C/C(=C(/O)COC(=O)CCC1CCCCC1)c1nc2ccccc2[nH]1 | 317 | -3.4% (inactive) | -9.2% (inactive) | 120 | -3.3% (inactive) | 113 | -0.595 (inactive) | -3.2e-05 (inactive) | 0.0028 (inactive) | 16.8% (inactive) | 24.8% (inactive) |
| CCCCOC(=O)CN1C(=O)c2ccc(C(=O)OCCCC)cc2C1=O | 619 | -4.1% (inactive) | -4.5% (inactive) | 36.7 | -48.1% (inactive) | 88.2 | -0.486 (inactive) | -2.2e-05 (inactive) | 0.00602 (inactive) | -2.49% (inactive) | 26% (inactive) |
| O=C(CN1CCC(c2nc3ccccc3s2)CC1)NCc1cccs1 | 699 | -1% (inactive) | 12.8% (inactive) | 87.9 | -4.6% (inactive) | 103 | -0.604 (inactive) | -3.9e-05 (inactive) | 0.00309 (inactive) | -1.46% (inactive) | -58.5% (inactive) |
| O=C(O)c1ccc(COc2c(F)c(F)cc(F)c2F)cc1 | 611 | -0.8% (inactive) | 27.2% (inactive) | 102 | -50.1% (inactive) | 107 | -0.453 (inactive) | -1.9e-05 (inactive) | 0.00642 (inactive) | 8.32% (inactive) | 8.92% (inactive) |
| Cc1ccc(CNC(=O)COC(=O)c2c(C)noc2C)cc1 | 581 | 6.9% (inactive) | 23.2% (inactive) | 89.7 | 46% (inactive) | 57.1 | -0.449 (inactive) | -4.4e-05 (inactive) | 0.00349 (inactive) | -1.51% (inactive) | 16.4% (inactive) |
| COCC(=O)N(C)c1nnc(-c2ccccn2)s1 | 433 | 1.4% (inactive) | 16.5% (inactive) | 84.4 | -12.1% (inactive) | 107 | -0.167 (inactive) | -1.3e-05 (inactive) | 0.0059 (inactive) | -7.53% (inactive) | -17.6% (inactive) |
| CCOc1ccccc1CN(Cc1ccco1)S(=O)(=O)c1ccc(-n2cnnn2)c(OC)c1 | 439 | 5.7% (inactive) | 13.2% (inactive) | 99.8 | 4.1% (inactive) | 113 | -0.519 (inactive) | -1.2e-05 (inactive) | 0.00748 (inactive) | -53.6% (inactive) | 63.3% (active) |
| Cn1c2ccc(F)cc2c2ncn(CCN3CCOCC3)c(=O)c21 | 719 | -8.9% (inactive) | -7.4% (inactive) | 81.6 | -39.1% (inactive) | 109 | -0.424 (inactive) | -1.5e-05 (inactive) | 0.00608 (inactive) | -47.2% (inactive) | 99.1% (active) |
| O=C(Cn1cnc2c(nnn2Cc2ccc(Cl)cc2)c1=O)NCC1CCCO1 (stereo not drawn) | 641 | -18.8% (inactive) | -21.6% (inactive) | 89.2 | -89.9% (inactive) | 132 | -0.522 (inactive) | -4.5e-06 (inactive) | 0.00509 (inactive) | 16.8% (inactive) | 26% (inactive) |
| O=C(Nc1ccncc1)C1c2ccccc2Oc2ccccc21 | 722 | 2.8% (inactive) | 1.3% (inactive) | 90.9 | 19.9% (inactive) | 102 | -0.201 (inactive) | -1e-05 (inactive) | 0.0059 (inactive) | 12.2% (inactive) | 17.7% (inactive) |
| O=C(CN1C(=O)c2ccccc2C1=O)Nc1ccccc1C(=O)N1CCCC1 | 407 | 4% (inactive) | -27.4% (inactive) | 112 | -13.3% (inactive) | 97.4 | -0.594 (inactive) | -2.3e-05 (inactive) | 0.00562 (inactive) | 4.76% (inactive) | 11.3% (inactive) |
